# Bioassay records: PubChem, National Center for Advancing Translational Sciences (NCATS)
# HT1080-NT tox: kills 2HG-producing HT-1080-NT fibrosarcoma cells. Potency, µM (series often up to 46.1 µM), for inactives: at the top dose activity, negative = less viability, most hits filed as cytotoxic. HT-1080-NT fibrosarcoma viability, CellTiter-Glo ATP luminescence, 48 h. hit rate 1.6% among 360,000. AID 686970;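 also: NT is the 2HG producing partner of a matched IDH1 knockdown line; potency is read from the fitted curve at half-maximal effect; 0% = DMSO-treated cells and -100% = media-only wells without cells; nearly all actives have a fitted effect of over 55% in size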
#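 HT-1080-NT; 750 cells/well; 5% FBS RPMI; 48 h compound, 37 degrees C; CellTiter-Glo luminescence; curve fitting and curve-class assignment.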
# IL1B secr inh: inhibitors of inflammasome signaling (IL-1 beta secretion); THP-1 LPS/ATP IL-1B secretion, AlphaLISA, 16 h; hits give low values; hit rate 4.7% among 360,000; activity change, % at 57.5 µM; AID 743279; in the data active = activity change below about -50%; inconclusive = mostly about -30% to -49%
#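 THP-1 cells pretreated 1 hr with compounds (up to 57.5 uM final), then stimulated with LPS (250 ng/mL final) plus ATP (1.25 mM final); secreted IL-1B measured by AlphaLISA after 16 hr, decreased signal indicating inhibition.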
# HT1080 IDH1KD tx: kills HT-1080 cells with IDH1 knockdown; HT-1080 IDH1 knockdown viability, ATP luminescence, 48 h; AID 686971; hit rate 2% among 360,000; Potency, µM (top dose mostly 46.1 µM), inactives show at the top dose activity, negative = toxicity, hits mostly cytotoxic;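 also: potency is read from the fitted curve at half-maximal effect; 0% = DMSO wells and -100% = cell-free medium wells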
#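 Luminescent ATP read-out (CellTiter-Glo, 10 min at room temperature) after 48 h compound exposure at 37 °C gave viability of IDH1-knockdown HT-1080 cells. Activity was normalised to DMSO and cell-free wells, then fitted as concentration-response curves.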
# DT40 TDP1 no CPT: qHTS for Inhibitors of human tyrosyl-DNA phosphodiesterase 1 (TDP1): qHTS in cells in absence of CPT; DT40 Tdp1-/- hTDP1 cells, no CPT, ATP luminescence, 48 h; Potency, µM (highest dose often 46.2 µM), for the others: at the highest dose activity change, negative = growth inhibition, hits mostly inhibitors; hit rate 15% among 420,000; also: potency is read from the fitted curve at half-maximal effect; nearly all actives have a fitted effect of over 55% in size
#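 Readout: luminescence from CellTiter-Glo after 30 min in the dark at RT. Cells: DT40 Tdp1-/- with stable hTDP1, 400/well. Exposure: compounds alone, ≥48 hr, 37 °C.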
# TDP1 cell CPT: DT40-hTDP1 cell growth loss with CPT. chicken DT40 Tdp1-/-;hTDP1 cells + 20 nM CPT, ATP luminescence, 48 h. Potency, µM (series often up to 46.2 µM), for inactives: top-dose activity change, negative = growth inhibition, most hits filed as inhibitors. hit rate 12% among 420,000; also: potency is read from the fitted curve at half-maximal effect; nearly all actives have a fitted effect of over 55% in size
#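 Cell growth measured by CellTiter-Glo luminescence after a minimum 48 h, 37 C compound exposure with 20 nM CPT in Tdp1-knockout DT40 cells stably expressing hTDP1, seeded 400/well; qHTS titration format.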
# The depositor's hits bear a star; i = inactive; u = inconclusive; x = no result shown; [ ] = another dose, or the depositor's remark. This is a sample that favours compounds with a hit; in the whole collection about 19% have one here. Unless noted, calls follow the shape of the dose curve; as a rule, active = well fitted curve in the direction sought with a large enough effect; inconclusive = small, poorly fitted or top-dose-only effect, or another doubt; inactive = no such curve, though single readings can be large; an effect the other way counts as inactive or inconclusive. Unless noted, % is scaled to controls: 0 for no effect and ±100 for the full control effect.
SMILES,HT1080-NT tox,IL1B secr inh,HT1080 IDH1KD tx,DT40 TDP1 no CPT,TDP1 cell CPT
COCCCNC(=O)C[C@@H]1C[C@@]2(C(=O)OC)CC(C)(C)CC=C2N(CCc2ccc(OC)c(OC)c2)C1=O,10%,-6,2%,-3%,-15%
CCOc1ccccc1CNC(=O)Cn1ccc2cc(S(=O)(=O)N3CCCCCC3)ccc21,0%,u,-9%,2.9µM*,8.2µM*
COc1ccc(OC)c(C2CC(c3ccccc3)=NN2C(=S)Nc2ccccc2)c1 (stereo unspecified),u,34,u,3.7µM*,3.7µM*
CCCCc1ccc(NC(=O)N2CCN(c3cc(C)nc4ccccc34)CC2)c(C)c1,u,-67*,-28%,u,u
Cc1nn(C)cc1C(=O)/C=C/c1ccc([N+](=O)[O-])cc1,23µM*,-99*,u,18µM*,u
Cc1cccc(N2CC(C(=O)Nc3cccc(S(=O)(=O)N4CCCCC4)c3)CC2=O)c1C (stereo unspecified),-22%[9.24 µM],-51*,-14%,u,18µM*
COc1cc(C)c(C)cc1S(=O)(=O)N1CCN(Cc2ccc3c(c2)OCO3)CC1,-5%,-9,1%,u,-22%
CCc1nc2c(OCCOc3ccc(F)cc3)cccn2c1N(C)C(=O)c1ccco1,-17%,u,-17%,16µM*,21µM*
CN1CCCCC1CCN1c2ccccc2Sc2ccc(S(C)=O)cc21 (stereo unspecified),u,-52*,u,u,u
CCCN1CCN(C(=O)c2cc(COc3ccc4ncccc4c3)on2)CC1,-19%,-6,-25%,9.2µM*,23µM*
Cc1ncc(CN2CCN(CCc3ccccc3)C(CCO)C2)s1 (stereo unspecified),3%,27,8%,0%,-10%
C=CC[N+]1([C@H]2C[C@H]3[C@@H]4CC[C@H]5C[C@H](O)[C@@H](N6CCOCC6)C[C@]5(C)[C@H]4CC[C@]3(C)[C@H]2OC(C)=O)CCCC1,x,x,x,-23%,2%
O=C(OCc1cn([C@@H]2CN(CC3CCCCC3)[C@@H](c3ccccc3)C[C@H]2O)nn1)c1ccccc1,-3%,-1,-10%,18µM*,u
Cc1ccc(C(=O)Nc2ccccc2[N+](=O)[O-])cc1S(=O)(=O)N1CCOCC1,u,-64*,u,u,4%
C#CCn1c(=NC(=O)CSCC(=O)N2CCOCC2)sc2ccccc21,-4%,-8,5%,u,-9%
CN(C)CCN1CCN(C2CN(Cc3ccc(F)cc3)S(=O)(=O)C2)CC1 (stereo unspecified),29%,-27,5%,-2%,7%
COc1ccc(-c2[nH]c(-c3cccc(OC)c3)nc2SCC(=O)NC2CCCC2)cc1,-22%,-23,u,23µM*,21µM*
COc1ccc(N(C(=O)c2cccnc2)S(=O)(=O)c2ccc3c4c(cccc24)C(=O)N3C)cc1,u,-28,u,u,u
CC(C)Cn1c(N)c(C(=O)COC(=O)Cc2cccs2)c(=O)n(C)c1=O,1%,i,-13%,23µM*,18µM*
Cc1ccccc1Nc1c(-c2ccsc2)nc2c(C)cccn12,x,x,x,21µM*,16µM*
O=C(CCl)Nc1ncc(S(=O)(=O)c2ccc([N+](=O)[O-])cc2)s1,u,u,-19%,16µM*,29µM*
O=C1c2ccccc2C(=O)N1CCC#C/C=C1\c2ccccc2C(=O)N1c1ccccc1,15%,42,-11%,21µM*,u
CCC(c1nnnn1C(C)(C)C)N1CCN(c2cc(Cl)ccc2C)CC1 (stereo unspecified),-14%,-6,-20%,16µM*,u
CCCn1c(N)[n+](CC(=O)c2ccco2)c2ccccc21,1%,-59*,0%,-13%,-2%
O=C(Nc1ccc(S(=O)(=O)N2CCOCC2)cc1)c1cccc([N+](=O)[O-])c1,-11%,-4,-9%,-14%,u
SMILES,HT1080-NT tox,IL1B secr inh,HT1080 IDH1KD tx,DT40 TDP1 no CPT,TDP1 cell CPT
Cc1ccc(S(=O)(=O)CC(=O)Nc2nc(-c3ccccc3)cs2)cc1,-25%,-14,-24%,21µM*,-18%
O=C(N/N=C/c1ccccc1O)c1ccc2c(c1)OCO2,u,93,u,4.1µM*,5.2µM*
CC1CN(C(=O)c2ccc(S(=O)(=O)Nc3cccc(C(F)(F)F)c3)cc2)CC(C)O1 (stereo unspecified),-8%,4,-18%,u,-28%
CCCN(CCC)CCc1cccc2c1CC(=O)N2,x,x,x,-16%,-6%
O=C(N/N=C/C(Br)=C/c1ccccc1)c1ccccc1[N+](=O)[O-],-3%,-19,-1%,13µM*,13µM*
C=CCOc1nc2c(c(=O)n(C)c(=O)n2C)n1Cc1ccccc1Cl,5%[9.24 µM],3,u,23µM*,16µM*
CCC(C)(C)C1CCc2[nH]nc(C(=O)NC3CCCCC3)c2C1 (stereo unspecified),0%,13,7%,u,12µM*
CCC/C(C#Cc1ccsc1)=C1/c2ccccc2C(=O)N1c1ccccc1,-30%,-89*,u,u,u
CC(C)Cn1c(N)c(C(=O)COC(=O)c2ccccc2C(=O)c2ccccc2)c(=O)n(C)c1=O,-6%,11,-4%,9.2µM*,16µM*
CN(C)CCCNC(=O)C1(O)c2cc(Br)ccc2NC(=O)N1c1c(F)cccc1F (stereo unspecified),15%,9,16%,-1%,3%
Cc1ccc2c(CNC3CCCCC3)c(C(=O)O)n(Cc3ccc(F)cc3)c2c1,x,x,x,u,-20%
CCCCOC(=O)/C(C#N)=C/c1ccc(-c2ccc(Br)cc2)o1,x,x,x,-25%,-27%
Cc1ccc(S(=O)(=O)NCCc2csc(-c3ccc(Cl)cc3)n2)cc1,x,x,x,12µM*,12µM*
COc1ccc(/C=N/NC(=O)c2nonc2C)cc1,9%,-5,10%,-5%,1%
CC(C)CC1=NN(C(=O)c2ccncc2)C(O)(C(F)(F)F)C1 (stereo unspecified),-14%,-11,-2%,3.3µM*,2.9µM*
COc1ccc(CCNc2cc(N3CCN(C(=O)c4ccccc4F)CC3)ccc2[N+](=O)[O-])cc1OC,-2%,-2,u,5.2µM*,4.6µM*
COc1cc(OC)cc(C(=O)Nc2cc(-c3nc4ccccc4s3)ccc2OC)c1,x,x,x,-3%,0%
Cc1ccc(N2C(=O)c3ccccc3C2C(=O)c2ccc(C)c(C)c2O)cc1 (stereo unspecified),1%,-22,-10%,18µM*,u
O=C(COc1ccc(F)cc1)Nc1ccc(OCc2cc(=O)n3ccsc3n2)cc1,x,x,x,-20%,-21%
COc1ccccc1NS(=O)(=O)c1cc(NC(=S)Nc2cc(C)cc(C)c2)ccc1Cl,11%,u,10%,5.2µM*,12µM*
CN(Cc1cccc(C(F)(F)F)c1)C(=O)C1CCC(=O)N(CC2CCCCC2)C1 (stereo unspecified),-3%,-16,0%,16µM*,u
CC(C)(C)[C@H]1COC(=O)[C@H](NC(=O)OCC2c3ccccc3-c3ccccc32)C/C=C\C[C@@H](CC(=O)N(CCO)Cc2ccccc2)C(=O)N1,u,-27,-17%,23µM*,9.2µM*
CC(C)c1ccc(/C=N/NC(=O)c2cc(-c3cccc([N+](=O)[O-])c3)n[nH]2)cc1,u,14,23µM*,u,u
